Test [1] can be described thus: Nuclear factor erythroid 2-related factor 2/antioxidant responsive element (Nrf2/ARE) small molecule agonists: luciferase reporter gene qHTS assay in human keratinocytes (AID 1919969). Note: nearly all actives have a fitted effect of over 35% in size. Note: potency is the fitted concentration of half-maximal effect. To be noted: KeratinoSens HaCaT ARE-luciferase, luminescence, 24 h; series mostly up to 92.4 µM.
Test [2] has as its target Gonadotropin-releasing hormone receptor (Homo sapiens) (UniProt P30968). The test can be described thus: Human gonadotropin-releasing hormone receptor (GnRHR) small molecule agonists, calcium flux assay in GnRHR-HEK293 cells (AID 1920063). Note: nearly all actives have a fitted effect of over 35% in size. As to conditions: calcium flux fluorescence, agonist mode; series mostly up to 57.6 µM. The method, boiled down:
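Cells: HEK293 stably expressing human GnRHR. Steps: overnight (18 h) culture, 1 h calcium dye loading at 37 C, compound addition, kinetic fluorescence read at 480/540 nm. Each compound tested at 15 concentrations in triplicate.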
For orientation: A change in cytosolic calcium serves as a functional read-out for many receptors and channels.

For test [3], the target named is KiSS-1 receptor (Homo sapiens) (UniProt Q969F8). The test can be described thus: Human kisspeptin (KISS1R) small molecule agonists, calcium flux assay in KISS1R-HEK293 cells (AID 1920064; active = well fitted activation curve with a large enough effect in the repeat runs). To be noted: KISS1R-HEK293, calcium flux fluorescence, agonist; series mostly up to 76.8 µM. The method, boiled down:
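Cells plated and incubated 18 h; dye added, 1 h at 37 C; compounds in DMSO pinned in; signal read at 480/540 nm every second for 3 min. Each compound tested at 15 concentrations in triplicate.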

Test [4] in a line: G protein-coupled receptor (GPCR) small molecule agonists, calcium flux assay: HEK293 wild type cell line counter screen (AID 1920065). To be noted: HEK293 WT calcium flux, fluorescence, agonist mode; series mostly up to 57.6 µM. The method, boiled down:
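Counter-screen of the Tox21 10K library for non-specific calcium release: dye-loaded cells received compounds in DMSO and were monitored by kinetic fluorescence (480/540 nm, 3 min). Fifteen concentrations, run in triplicate.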

The nature of test [5]: p53 small molecule agonists, cell-based qHTS assay with human liver microsomes (AID 1963577).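 Note: p53 response element beta-lactamase reporter cells with liver microsomes plus NADPH.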 To be noted: HCT-116 p53RE-bla with human liver microsomes, ratio, 16 h; series mostly up to 66 µM. The method, boiled down: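 Metabolically competent format: test substances, human liver microsomes and NADPH (both 0.5 mg/mL final) incubated with p53RE-bla cells 16 h at 37 C. Beta-lactamase reporter signal then quantified by fluorescence.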

Test [6] in a line: p53 small molecule agonists, cell-based qHTS assay with rat liver microsomes (AID 1963578). To be noted: HCT-116 p53RE-bla, beta-lactamase ratio, 16 h; series mostly up to 66 µM. The method, boiled down:
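Each plate received p53RE-bla cells, then compound, then rat liver microsomes and NADPH (both 0.5 mg/mL final). Plates were held 16 h at 37 C, and beta-lactamase activity was detected with LiveBLAzer over 2 h.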
A general note: qHTS replaces the single test concentration by a dilution series.

A short description of test [7]: p53 small molecule agonists, cell-based qHTS assay with human liver microsomes: qHTS cell viability counter screen (AID 1963579). Note: nearly all actives have a fitted effect of over 45% in size. To be noted: p53RE-bla HCT-116 viability, ATP luminescence, 16 h, HLM; series mostly up to 66 µM. The method, boiled down:
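Tox21 library compounds, delivered from DMSO stocks, were tested on p53RE-bla cells together with 0.5 mg/mL human liver microsomes and 0.5 mg/mL NADPH (final) over 16 h at 37 C; CellTiter-Glo luminescence served as the cytotoxicity measure.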

Test [8] is described as follows: p53 small molecule agonists, cell-based qHTS assay with rat liver microsomes: qHTS cell viability counter screen (AID 1963580). Note: nearly all actives have a fitted effect of over 45% in size. To be noted: p53RE-bla HCT-116 + rat microsomes, ATP viability, 16 h; series mostly up to 66 µM. The essentials: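 p53RE-bla HCT-116 cells (4,000/well) rested 5 h at 37 C, then given Tox21 compounds in DMSO with rat liver microsomes (0.5 mg/mL final) plus NADPH (0.5 mg/mL final) for 16 h at 37 C. Viability read by CellTiter-Glo luminescence after 30 min at room temperature.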

A short description of test [9]: p53 small molecule agonists, cell-based qHTS assay: qHTS cell viability counter screen (AID 1963581). Note: nearly all actives have a fitted effect of over 45% in size. As to conditions: p53RE-bla HCT-116 viability, ATP luminescence, 16 h; series mostly up to 66 µM. The essentials: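 Cells: HCT-116 with p53 response element-driven beta-lactamase. Treatment: 16 h, 37 C, compounds in DMSO. Read: CellTiter-Glo luminescence after 30 min RT.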

A short description of test [10]: p53 small molecule agonists, cell-based qHTS assay (AID 1963582; active = well fitted activation curve with a large enough effect in the signal ratio in the repeat runs, not every such curve was filed as active; the % refers to the signal ratio). As to conditions: HCT-116 p53RE-bla reporter, beta-lactamase FRET ratio, 16 h; series mostly up to 66 µM. The method, boiled down: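 Quantitative HTS in p53RE-bla cells: after a 5 h settling period, compounds delivered in DMSO were left on cells for 16 h at 37 C, and reporter induction was measured as fluorescence following 2 h substrate loading.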

The target in test [11] is 5-hydroxytryptamine receptor 2A (Homo sapiens) (UniProt P28223). The test can be described thus: 5-hydroxytryptamine receptor 2A (HTR2A) small molecule antagonists, cell-based qHTS assay (AID 1963586). Note: nearly all actives have a fitted effect of over 45% in size. As to conditions: HTR2A-CHO cells, DOI-induced calcium flux, fluorescence; series mostly up to 61.5 µM. The essentials: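 Antagonist-mode intracellular calcium assay: DOI (4 nM) added after 5 min compound pre-incubation at room temperature to dye-loaded HTR2A-CHO cells. Fluorescence followed for 3 min, sampled every second.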
5-hydroxytryptamine receptor 2A (Homo sapiens), sequence (P28223 whole entry, looked up): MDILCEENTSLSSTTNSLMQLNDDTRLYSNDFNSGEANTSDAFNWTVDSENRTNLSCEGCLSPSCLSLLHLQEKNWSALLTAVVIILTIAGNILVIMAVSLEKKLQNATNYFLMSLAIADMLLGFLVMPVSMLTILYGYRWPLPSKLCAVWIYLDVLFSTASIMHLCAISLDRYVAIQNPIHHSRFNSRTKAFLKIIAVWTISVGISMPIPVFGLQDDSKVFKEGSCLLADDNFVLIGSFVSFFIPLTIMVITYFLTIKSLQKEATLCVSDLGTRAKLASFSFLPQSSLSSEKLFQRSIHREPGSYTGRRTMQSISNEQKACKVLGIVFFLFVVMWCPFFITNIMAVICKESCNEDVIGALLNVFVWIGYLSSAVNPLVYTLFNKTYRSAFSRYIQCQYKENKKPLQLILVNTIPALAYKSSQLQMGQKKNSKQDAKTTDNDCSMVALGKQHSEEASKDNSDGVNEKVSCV

Test [12] has the same target. In words: 5-hydroxytryptamine receptor 2A (HTR2A) small molecule agonists, cell-based qHTS assay (AID 1963587). Note: nearly all actives have a fitted effect of over 30% in size. To be noted: HTR2A-CHO cells, calcium flux fluorescence, agonist mode; series mostly up to 76.8 µM. The essentials: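 HTR2A-CHO cells, plated 18 h at 37 C/5% CO2, dye-loaded 1 h at 37 C; compounds in DMSO added by pin tool (agonist mode). Intracellular calcium flux read as kinetic fluorescence on FDSS over 2 min at 1 s intervals.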

Test [13] has as its target Muscarinic acetylcholine receptor M1 (Homo sapiens) (UniProt P11229). The test can be described thus: Cholinergic receptor muscarinic 1 (CHRM1) small molecule antagonists, cell-based qHTS assay (AID 1963588). Note: nearly all actives have a fitted effect of over 40% in size. As to conditions: CHRM1-CHO antagonist mode, calcium flux fluorescence; series mostly up to 61.5 µM. The method, boiled down:
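CHRM1-CHO calcium-flux assay, antagonist mode. Cells were seeded 18 h, dye-loaded 1 h at 37 C and given compound for 5 min at RT, then acetylcholine was added at 50nM. FDSS fluorescence was read 3 min; 15 concentrations, three runs.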

For test [14] the target is unchanged. The test can be described thus: Cholinergic receptor muscarinic 1 (CHRM1) small molecule agonists, cell-based qHTS assay (AID 1963589). Note: nearly all actives have a fitted effect of over 35% in size. As to conditions: CHRM1-CHO cells, agonist mode, calcium flux fluorescence; series mostly up to 76.8 µM. The method, boiled down: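 Agonist-mode qHTS in CHO cells stably carrying human muscarinic M1. Intracellular calcium is tracked by fluorescence every second after compound transfer; each compound runs at 15 concentrations in three independent runs.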

Test [15] can be described thus: cAMP Responsive Elements (CRE) small molecule agonists, cell-based qHTS assay (AID 1963590). To be noted: CRE-bla HEK293T, beta-lactamase FRET ratio, 3 h; series mostly up to 92.4 µM. The essentials: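 Agonist mode qHTS in CRE-bla HEK 293T cells: compounds dosed from DMSO for 3 h at 37 C/5% CO2, followed by LiveBLAzer B/G FRET substrate for 2 h at room temperature.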

A short description of test [16]: cAMP Responsive Elements (CRE) small molecule antagonists, cell-based qHTS assay (AID 1963591; active = well fitted inhibition curve with a large enough effect in the signal ratio in the repeat runs, not every such curve was filed as active; the % refers to the signal ratio). As to conditions: CRE-bla HEK293T, beta-lactamase FRET ratio; series mostly up to 92.4 µM. The essentials: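 Antagonist mode: test compounds are co-incubated with the adenylyl cyclase activator NKH477 (0.25 uM final) on CRE-bla HEK293T cells for 3 h at 37 °C, followed by LiveBLAzer substrate loading.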

The target in test [17] is Beta-2 adrenergic receptor (Homo sapiens) (UniProt P07550). In words: Adrenergic beta2 receptor (ADRB2) small molecule antagonists, cell-based qHTS assay (AID 1963592). Note: nearly all actives have a fitted effect of over 50% in size. As to conditions: CHO-ADRB2 cells, isoproterenol-stimulated cAMP HTRF ratio, 0.5 h; series mostly up to 92.4 µM. The method, boiled down: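 Cells (CHO, stable ADRB2 overexpression) incubated 18-20hr at 37C; compounds added from DMSO; agonist mix (1nM isoproterenol, 100uM IBMX, 25uM Ro-20-1724) added; 0.5hr RT; d2-cAMP and anti-cAMP-cryptate added; 1hr RT; 665/615 nm read.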
Beta-2 adrenergic receptor (Homo sapiens), sequence (P07550 whole entry, looked up): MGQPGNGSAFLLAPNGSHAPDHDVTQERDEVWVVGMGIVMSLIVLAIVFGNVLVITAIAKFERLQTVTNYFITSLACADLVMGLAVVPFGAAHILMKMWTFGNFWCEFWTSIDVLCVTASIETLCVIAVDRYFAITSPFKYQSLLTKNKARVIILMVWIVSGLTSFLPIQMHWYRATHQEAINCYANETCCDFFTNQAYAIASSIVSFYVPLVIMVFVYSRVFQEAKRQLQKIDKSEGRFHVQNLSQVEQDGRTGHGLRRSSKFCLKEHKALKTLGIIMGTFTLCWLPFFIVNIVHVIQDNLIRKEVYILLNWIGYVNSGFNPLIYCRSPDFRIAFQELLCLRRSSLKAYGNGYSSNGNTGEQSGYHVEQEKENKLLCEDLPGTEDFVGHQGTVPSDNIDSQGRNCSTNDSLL

Test [18] deals with D(2) dopamine receptor (Homo sapiens) (UniProt P14416). In words: Dopamine D2 receptor (DRD2) small molecule agonists, cell-based qHTS assay (AID 1963594). Note: nearly all actives have a fitted effect of over 35% in size. To be noted: HEK293-DRD2 cAMP HTRF, agonist mode, 30 min; series mostly up to 92.4 µM. The essentials: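 HEK293 cells stably expressing DRD2 were cultured 24 h at 37 C, then given Ro20-1724 (0.1 mM final) and compounds for 10 min at room temperature. NKH477 (200nM) was then added for 30 min. cAMP was read by HTRF.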
D(2) dopamine receptor (Homo sapiens), sequence (P14416 whole entry, looked up): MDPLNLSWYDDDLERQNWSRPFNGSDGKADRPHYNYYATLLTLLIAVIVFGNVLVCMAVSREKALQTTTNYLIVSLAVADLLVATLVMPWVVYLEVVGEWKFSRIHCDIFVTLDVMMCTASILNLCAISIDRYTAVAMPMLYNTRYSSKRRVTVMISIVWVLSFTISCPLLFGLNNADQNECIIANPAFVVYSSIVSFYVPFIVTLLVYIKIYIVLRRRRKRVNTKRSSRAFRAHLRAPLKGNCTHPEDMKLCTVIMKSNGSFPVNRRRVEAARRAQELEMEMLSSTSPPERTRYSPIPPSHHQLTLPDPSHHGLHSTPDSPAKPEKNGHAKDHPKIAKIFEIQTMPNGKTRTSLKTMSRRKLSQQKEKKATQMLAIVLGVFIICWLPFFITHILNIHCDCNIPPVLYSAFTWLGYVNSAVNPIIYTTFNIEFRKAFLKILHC

Test [19] has the same target. In words: Dopamine D2 receptor (DRD2) small molecule antagonists, cell-based qHTS assay (AID 1963595; active = well fitted inhibition curve with a large enough effect in the signal ratio in the repeat runs, with a control signal flat; the % refers to the signal ratio). As to conditions: HEK293-DRD2 cAMP HTRF antagonist mode; series mostly up to 92.4 µM. The essentials:
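Antagonism was scored as restored cAMP in HEK293-DRD2 cells. These cells were stimulated with 200 nM NKH477 and 12 nM quinpirole for 30 min at room temperature, in the presence of 0.1 mM Ro20-1724.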

Test [20] addresses Beta-2 adrenergic receptor (Homo sapiens) (UniProt P07550). The test can be described thus: Adrenergic beta2 receptor (ADRB2) small molecule agonists, cell-based qHTS assay (AID 1963593).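 Note: CHO cells stably overexpressing human ADRB2.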 To be noted: CHO-ADRB2 cells, cAMP HTRF, 30 min; series mostly up to 92.4 µM. The essentials: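 CHO cells stably over-expressing ADRB2 were plated overnight at 37C, then dosed with compounds plus a stimulation mix containing 100uM IBMX and 25uM Ro-20-1724 for 0.5hr at room temperature. cAMP was measured by HTRF competition, 1hr.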

This passage reports Potency results from PubChem BioAssay (Tox21).

The structures appear in SMILES notation. Where “and” joins values, the source holds several entries; their conditions need not be identical. Equal entries are not always repeated. Records with an inconclusive call do not appear. Some compounds were tested as several samples or in several runs, with calls that do not always agree. Calls of active or inactive are those of the source. Unless noted, calls come from the whole dose curve.

KiSS-1 receptor (Homo sapiens), sequence (Q969F8 whole entry, looked up): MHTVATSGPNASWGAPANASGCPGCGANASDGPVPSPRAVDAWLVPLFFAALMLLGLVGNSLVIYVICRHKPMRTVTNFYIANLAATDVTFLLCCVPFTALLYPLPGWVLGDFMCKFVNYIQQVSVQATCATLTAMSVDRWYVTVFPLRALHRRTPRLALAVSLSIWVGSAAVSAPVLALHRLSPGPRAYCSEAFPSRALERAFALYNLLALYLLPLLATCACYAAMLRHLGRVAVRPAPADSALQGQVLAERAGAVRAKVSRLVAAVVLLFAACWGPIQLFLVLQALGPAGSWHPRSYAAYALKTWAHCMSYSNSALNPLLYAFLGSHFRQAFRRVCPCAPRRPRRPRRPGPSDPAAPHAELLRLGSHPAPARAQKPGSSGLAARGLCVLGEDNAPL
Muscarinic acetylcholine receptor M1 (Homo sapiens), sequence (P11229 whole entry, looked up): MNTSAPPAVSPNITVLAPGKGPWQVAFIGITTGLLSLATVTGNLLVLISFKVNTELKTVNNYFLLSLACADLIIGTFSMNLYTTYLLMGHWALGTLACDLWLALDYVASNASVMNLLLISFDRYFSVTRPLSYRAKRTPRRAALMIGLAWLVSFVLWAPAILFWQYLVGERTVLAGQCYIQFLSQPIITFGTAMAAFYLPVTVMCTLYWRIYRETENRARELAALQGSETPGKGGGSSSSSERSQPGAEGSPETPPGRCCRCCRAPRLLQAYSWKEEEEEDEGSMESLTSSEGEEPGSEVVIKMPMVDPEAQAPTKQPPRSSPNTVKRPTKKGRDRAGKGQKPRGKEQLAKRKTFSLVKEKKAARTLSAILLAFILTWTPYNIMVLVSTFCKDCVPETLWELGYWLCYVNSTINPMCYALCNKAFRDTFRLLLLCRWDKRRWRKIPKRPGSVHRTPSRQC
Gonadotropin-releasing hormone receptor (Homo sapiens), sequence (P30968 whole entry, looked up): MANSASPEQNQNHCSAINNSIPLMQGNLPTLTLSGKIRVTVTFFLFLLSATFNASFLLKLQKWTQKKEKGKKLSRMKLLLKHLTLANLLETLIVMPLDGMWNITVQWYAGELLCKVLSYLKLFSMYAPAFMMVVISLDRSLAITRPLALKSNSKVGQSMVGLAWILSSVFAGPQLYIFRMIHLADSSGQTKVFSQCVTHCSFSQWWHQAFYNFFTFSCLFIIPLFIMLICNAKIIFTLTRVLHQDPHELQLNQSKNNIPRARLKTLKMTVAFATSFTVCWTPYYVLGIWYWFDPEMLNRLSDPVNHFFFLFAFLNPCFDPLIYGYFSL

Take `NCc1ccccc1Sc1ccccc1CO`: the Potency result in test [1], in test [2], in test [3], in test [4], in [5] and in test [6] was “inactive” in each case. The Potency result in test [7], in test [8], in test [9], in test [10], in [11] and in [12] was “inactive” in each case. Moreover, the Potency entry in test [13], in test [14], in test [15], in test [16], in [17] and in test [18] was “inactive” each time. Moreover, the Potency result in test [19] was “inactive”.
Consider `Clc1cc(Cl)c(Cl)c(Cl)c1Cl`, for which the Potency entry in test [1], in test [2], in test [3], in test [4], in test [5] and in test [6] was “inactive” in each case. In addition, the Potency entry in test [7], in test [8], in [9], in [10], in [11] and in [12] was “inactive” in each case. Besides, the Potency result in test [13], in test [14], in test [15], in test [16], in test [17] and in test [20] was “inactive” in each case. In addition, in test [18], the Potency entry was “inactive”.
Regarding `CC(C)CC(=O)OCc1ccccc1`, the Potency result in test [1], in test [2], in [3], in [4], in test [5] and in test [6] was “inactive” in each case. The Potency result in [7], in test [8], in test [9], in test [10], in test [11] and in test [12] was “inactive” in each case. The Potency result in [13], in test [14], in test [15], in [16], in test [17] and in test [18] was “inactive” each time. Also, in test [19], the Potency entry was “inactive”.
On to `C/C=C(\C)C(=O)OCc1ccccc1`, for which the Potency entry in test [1], in test [2], in test [3], in test [4], in test [5] and in test [6] was “inactive” throughout. Also, the Potency entry in test [7], in test [8], in test [9], in test [10], in [11] and in test [12] was “inactive” in each case. Besides, the Potency entry in test [14], in [15], in test [16], in test [17], in test [18] and in test [19] was “inactive” in each case.
With `CCCCCCCC(=O)N(C)C`, the Potency entry in [1], in [2], in test [3], in [4], in [5] and in test [6] was “inactive” each time. Also, the Potency result in test [7], in [8], in test [9], in [10], in test [11] and in [12] was “inactive” each time. Moreover, the Potency entry in test [13], in test [14], in test [15], in [16], in test [17] and in test [20] was “inactive” throughout. The Potency result in test [18] and in [19] was “inactive” each time.
With `C=C1[C@H]2CC[C@@H]3[C@H]2C(C)(C)CCC[C@]13C`, the Potency entry in test [1], in test [2], in test [3], in test [4], in test [5] and in test [6] was “inactive” throughout. Moreover, the Potency result in test [7], in test [8], in test [9], in test [10], in test [11] and in test [12] was “inactive” each time. Further, the Potency result in test [13], in [15], in [16], in test [17], in [20] and in test [19] was “inactive” each time.
Consider `CCOc1ccccc1C(N)=O`, for which the Potency result in test [1] was “inactive and 33.5 µM (active)”. For the same compound, the Potency entry in test [2], in [3], in [4], in [5], in test [6] and in test [7] was “inactive” in each case. In addition, the Potency result in test [8], in test [9], in [10], in test [11], in test [12] and in test [13] was “inactive” throughout. Moreover, the Potency entry in [14], in test [15], in test [16], in [17], in [20] and in [18] was “inactive” throughout. The Potency result in test [19] is “inactive”.
